According to PubChem BioAssay AID602393 (Broad Institute, 2012):
Among all 350,000 compounds or so, about 7,000 (2%) were called active. The sample holds actives, similar compounds and a random draw of the others, so the mix is not that of the screen. A number with no mark means an inactive call. No stated cut-off is given here; in the data, active means activation above about 40%; inconclusive means no clear call, values can overlap the other calls; inactive means below that.

test: Bmi1 luciferase reporter increase in mESCs, primary screen, esBAF inhibitor project, mouse ES cells, Bmi1 luciferase knock-in, single point (AID 602393); details: 24 h, at 12.5 µM, stronger effect = higher value, 100% = twice the neutral-well signal;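 further: 0% = median of the plate's neutral control wells and 100% = double that signal; a rise in the Bmi1 reporter signal indicates esBAF inhibition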

Compound	reporter increase
Cc1ccc(Cc2c(-c3ccco3)nc3ccc(Cl)cn23)cc1	-7.76%
O=C(CC(F)(F)F)N1C[C@H]2[C@@H](c3ccccc31)[C@H](CO)N2C(=O)Cc1cccnc1	-1.13%
Cc1cccc(C)c1OCCN1CCOCC1	-3.46%
O=C(Cc1ccccn1)c1ccc(O)cc1O	7.66%
CO[C@H]1CN(C)C(=O)c2ccc(NC(=O)C3CCCC3)cc2OC[C@@H](C)NC[C@@H]1C	0.309%
C[C@H](CO)N1C[C@H](C)[C@H](CN(C)C(=O)Nc2ccc(C(F)(F)F)cc2)Oc2ccc(NC(=O)C3CC3)cc2C1=O	-3.98%
COc1ccc(NC(=O)N(C)C[C@H]2Oc3ccc(NC(=O)Cc4cn(C)c5ccccc45)cc3CC(=O)N([C@@H](C)CO)C[C@H]2C)cc1	-1.83%
C[C@@H]1CN([C@@H](C)CO)C(=O)c2cc(NC(=O)C3CCCCC3)ccc2O[C@@H](C)CCCCO[C@H]1CN(C)C(=O)Nc1ccc2c(c1)OCO2	7.74%
COc1cccc(OCc2cc(C(=O)N3CCN(C(=O)c4ccco4)CC3)no2)c1	70.2% (active)
CCN(CC)c1ccc(C(=O)OCC(=O)c2ccco2)cc1	69.5% (active)
O=c1cc(CCl)nc2scc(-c3ccccc3)n12	-3.84%
COc1ccc(-n2nc(C(=O)NCC(=O)N3CCCCCC3)c3ccccc3c2=O)cc1Cl	47.6% (active)
COc1ccc(Nc2ccc3ccccc3c2)cc1	119% (active)
O=C(C[C@@H]1C=C[C@@H](NC(=O)c2ccc3c(c2)OCO3)[C@H](CO)O1)NC1Cc2ccccc2C1	4.12%
COc1ccc(NC2=CC(=S)NC(C)(C)C2)cc1	1.51%
O=C(Nc1cccc(Cl)c1)N1C[C@@H]2[C@H](c3ccccc31)[C@H](CO)N2C(=O)C1CC1	-2.51%
C[C@@H](NC(=O)C[C@H]1C[C@H]2c3cc(NC(=O)Nc4ccccc4F)ccc3O[C@H]2[C@@H](CO)O1)c1ccccc1	2.95%
Cc1csc(NC(=O)Nc2ccccc2[N+](=O)[O-])n1	60.4% (active)
COc1cccc(-c2cnc3c(c2)C(=O)N([C@H](C)CO)C[C@@H](C)[C@H](CN(C)Cc2ccc(F)cc2)O3)c1	1.81%
Nc1ccc(N=Nc2ccccc2Cl)c(N)n1	76% (active)
Cc1cccc(NC(=O)COc2ccc(Br)cc2C)n1	35.7%
O=S(=O)(NCCOc1cccc2cccnc12)c1ccc(F)cc1	11.1%
CCOc1c2ccc(C(=O)NCc3ccc4c(c3)OCO4)cc2nn1C	-7.4%
COc1ccc(C2CC(=O)NC(=O)C2)cc1	-4.89%
CCC(=O)N1CCCCN2[C@H](C1)[C@@H](c1ccc(C#CCOC)cc1)[C@@H]2CO	3.27%
COc1ccc2nc(SCC(=O)Nc3c(C)cc(C)cc3C)[nH]c2c1	-3.13%

Compound	reporter increase
O=C(Nc1cccc2ccccc12)c1onc2c1CCCC2	68.2% (active)
O=c1cc(-c2ccccc2)[nH]c2cc(F)ccc12	7.27%
C[C@@H]1CCCCO[C@@H](CN(C)C(=O)Cc2ccccc2)[C@H](C)CN([C@@H](C)CO)C(=O)c2cc(NC(=O)Nc3ccc(F)cc3)ccc2O1	1.88%
CCCCSc1nnc(-c2ccc(C)cc2)o1	17.9%
COc1ccc([C@H]2CC(=O)C=C(/C=C/c3ccccc3)C2)cc1	70.2% (active)
Cc1ccccc1C(=O)Nc1ccccc1NC(=O)c1ccccc1C	-2.73%
N#CNC1=NCN(CCc2ccccc2)CN1	-7.73%
CCc1cccc(NC(=O)COC(=O)c2cc(=O)c3ccccc3o2)c1	8.66%
CCN1C(=O)/C(=C2\SC(N3CCCCC3)=NC2=O)c2ccccc21	65% (active)
COc1ccc(C2CC(c3ccccc3)=NN2C(=O)CSc2nccc(=O)[nH]2)cc1 (stereo not drawn)	11.5%
Cc1ccc(SCC(=O)c2cc(C)c(OC(=S)N(C)C)c(C)c2)cc1	45.8% (active)
CC(OC(=O)/C=C/c1ccccc1)C(=O)Nc1ccc(C(N)=O)cc1 (stereo not drawn)	-2.08%
O=C(Nc1ccccc1)N1CCN(Cc2ccccc2)CC1	40.2% (active)
CN(c1ccc(O)cc1)c1nc(-c2cccnc2)cs1	33.5%
Fc1ccc2nc(Nc3nc4c(s3)CCCC4)sc2c1	28.9%
O=C(C[C@H]1CC[C@@H](NC(=O)Nc2ccc(C(F)(F)F)cc2)[C@H](CO)O1)NCc1cc(F)cc(F)c1	2.19%
Cc1ccc(NC(=O)Cn2nnc(C(=O)NCc3ccco3)c2N)c(C)c1	3.66%
CN(C)S(=O)(=O)c1ccc2oc(SCC(=O)Nc3ccccc3F)nc2c1	56% (active)
CCC(=O)N1C[C@@H](C)[C@H](OC)CN(C)C(=O)c2ccc(NC(=O)C3CCOCC3)cc2OC[C@@H]1C	-3.82%
Cc1noc(C)c1NC(=O)N(C)C[C@@H]1OCCCC[C@H](C)Oc2ccc(NC(=O)CCC(F)(F)F)cc2C(=O)N([C@@H](C)CO)C[C@@H]1C	-15%
Cn1nc(-c2ccccc2)c2cc([N+](=O)[O-])ccc21	-3.5%
CC(=O)N(C)C[C@@H]1Oc2ncc(-c3ccccc3F)cc2C(=O)N([C@H](C)CO)C[C@@H]1C	-1.47%
CC(c1ccccn1)N(C)C(=O)c1ccc2nc(Cc3cccc(Cl)c3)oc2c1 (stereo not drawn)	73.4% (active)
CCC(=O)Nc1ccc2c(c1)C(=O)N(C)[C@@H]1CC[C@@H](CC(=O)Nc3cccc(OC)c3)O[C@@H]1CO2	-2.81%
Cc1cc(NC(=O)COc2ccc(Cl)cc2Cl)n(CCC#N)n1	97.9% (active)
Cc1cccc(N(CC(=O)N2CCOCC2)S(C)(=O)=O)c1	0.817%

Compound	reporter increase
CCOc1ccc(N(CC(=O)NCCc2ccc(F)cc2)S(=O)(=O)c2ccccc2)cc1	1.13%
COc1cccc(S(=O)(=O)Nc2ccc3c(c2)[C@@H]2C[C@@H](CC(=O)NC4CCCCC4)O[C@H](CO)[C@@H]2O3)c1	9.31%
Cc1noc(C)c1COC(=O)c1cc2ccccc2cc1O	-1.05%
O=S(=O)(NCC[C@H]1CC[C@@H](NS(=O)(=O)c2cccc(Cl)c2)[C@@H](CO)O1)c1cccc(F)c1	8.34%
C[C@H](CO)N1C[C@H](C)[C@@H](CN(C)Cc2ccccc2C(F)(F)F)OCc2cn(nn2)CCCC1=O	-1.8%
C[C@@H]1CCCCO[C@H](CN(C)C)[C@H](C)CN([C@@H](C)CO)C(=O)c2cc(NS(=O)(=O)c3ccccc3)ccc2O1	-0.305%
O=C(OCCN1C(=O)c2ccccc2C1=O)Oc1ccccc1	-11.2%
COc1ccc(S(=O)(=O)N(C)C[C@H]2OCCCC[C@H](C)Oc3ccc(NC(=O)Nc4ccc(F)cc4)cc3C(=O)N([C@@H](C)CO)C[C@H]2C)cc1	0.828%
C[C@@H]1CN([C@@H](C)CO)C(=O)c2cc(-c3cccnc3)cnc2O[C@H]1CN(C)Cc1ccc(-c2ccccc2)cc1	-1.47%
O=C(COC(=O)c1cccc(Cl)c1Cl)NC1CCCCCC1	-2.51%
O=C(C[C@H]1C=C[C@H](NC(=O)c2cnccn2)[C@@H](CO)O1)NCc1ccccc1F	-2.01%
CN1c2ccc(-c3ccccc3F)cc2[C@H]2[C@H](CCN2C(=O)Nc2cc(F)ccc2F)[C@H]1CO	7.83%
CCCCN(CC)CCCNC(=O)c1ccc(CSc2nc3ccncc3[nH]2)cc1	0.105%
Cc1ccc2nc(N3C(=O)C(O)=C(C(=O)c4ccco4)C3c3cccc(O)c3)sc2c1 (stereo not drawn)	43.5% (active)
COc1ccc(S(=O)(=O)Nc2ccc3c(c2)C(=O)N([C@@H](C)CO)C[C@@H](C)[C@H](CN(C)Cc2ccc(C(F)(F)F)cc2)OCCCC[C@@H](C)O3)cc1	-1.52%
C[C@H](CO)N1C[C@H](C)[C@H](CN(C)CC2CCCCC2)Oc2c(NC(=O)c3cnccn3)cccc2C1=O	-2.88%
O=C(C[C@H]1CC[C@H](NC(=O)c2ccncc2)[C@H](CO)O1)Nc1ccccc1	6.5%
N#Cc1ccc(-c2ccc3c(c2)[C@H]2[C@H](CCN2Cc2ccc4c(c2)OCO4)[C@@H](CO)N3)cc1	-8.59%
O=C(NCc1ccc2c(c1)OCO2)c1ccc(Cl)s1	16.1%
CNC(=O)c1sc(NCc2ccccc2OC)nc1C	10%
COCc1cn(CC[C@H]2CC[C@H](NC(=O)c3ccncc3)[C@H](CO)O2)nn1	-3.19%
C[C@H]1CN([C@@H](C)CO)C(=O)c2cc(C#CC(C)(C)O)cnc2O[C@H]1CN(C)C(=O)CC1CC1	2.32%
COc1ccc(S(=O)(=O)Nc2cccc3c2O[C@@H](CN(C)S(=O)(=O)c2ccccc2)[C@@H](C)CN([C@@H](C)CO)C3=O)cc1	1.5%
O=C(Nc1cccc(F)c1)NC1CCCCCCC1	59.1% (active)
COc1ccc(C(=O)C2CCCN(C(=O)c3cc(C)on3)C2)cc1F (stereo not drawn)	-6.1%
C[C@@H]1CN([C@H](C)CO)C(=O)c2cc(C#CC3CC3)cnc2O[C@@H]1CN(C)Cc1ccccn1	-2.08%
